Most compounds without a hit are left out; they make up all but 5.4% or so of the library.
PHOSPHO1 inh = inhibitors of human PHOSPHO1 phosphatase; recombinant PHOSPHO1, absorbance phosphatase assay; 290,000 compounds, 1.1% hits; AID 1565; inhibition, % at 13.3 µM; Q8TCT1; in the data active = inhibition above about 60%
APOBEC3A inh = blocks human APOBEC3A ssDNA deamination. P31941. AID 493011. 330,000 compounds, 0.41% hits. recombinant A3A, FAM/TAMRA ssDNA deamination fluorescence. inhibition, % at 20 µM;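 active = at least 40% inhibition at 20 µM here, with at most 30% in a related deaminase screen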
aDG glyco act = increases alpha dystroglycan glycosylation | Pro5-aDG cells, alpha-DG glycosylation AlphaScreen (IIH6); 0% Pro5, 100% B10-LARGE cell signal | activation, % at 10 µM | AID 624168 | 360,000 compounds, 0.22% hits;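 active = activation of at least 8% versus controls, or a plate z-score of at least 8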;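 note: Pro5 are CHO cells carrying HIG-tagged alpha-DG that lacks glycosylation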
rCAG RNA binder = molecules binding r(CAG) RNA repeats; r(CAG) RNA repeat, TO-PRO-1 dye displacement fluorescence; inhibition, % at 3 µM; 370,000 compounds, 1.3% hits;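 active = inhibition above the plate cutoff, the mean of all test compounds on that plate plus 3 SD, cut at about 35% in these data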;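 note: higher means more dye released from RNA so lower well fluorescence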
ALR H2O2 inh = human ALR oxidase inhibition via reduced H2O2; inhibition, % (test concentration not listed); purified ALR, DTT oxidation, H2O2 HRP-luminol luminescence; AID 485317; 290,000 compounds, 3.8% hits;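 active = mean replicate inhibition above about 79%, with every replicate also reaching it, limit read from the data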
Target sequence (P55789 whole entry, looked up): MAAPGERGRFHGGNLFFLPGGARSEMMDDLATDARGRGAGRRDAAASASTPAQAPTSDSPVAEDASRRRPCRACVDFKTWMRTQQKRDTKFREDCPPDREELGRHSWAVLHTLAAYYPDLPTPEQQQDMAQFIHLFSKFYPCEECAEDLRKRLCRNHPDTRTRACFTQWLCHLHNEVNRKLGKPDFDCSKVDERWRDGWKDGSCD
APOBEC3G inh = blocks human APOBEC3G single-stranded DNA deamination; Q9HC16; recombinant A3G, ssDNA deamination FAM/TAMRA fluorescence; inhibition, % at 20 µM; 330,000 compounds, 0.28% hits; AID 493012;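 active = inhibition of at least 40% at 20 µM, with no more than 30% in the related APOBEC3A deaminase screen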
Target sequence (Q9HC16 whole entry, looked up): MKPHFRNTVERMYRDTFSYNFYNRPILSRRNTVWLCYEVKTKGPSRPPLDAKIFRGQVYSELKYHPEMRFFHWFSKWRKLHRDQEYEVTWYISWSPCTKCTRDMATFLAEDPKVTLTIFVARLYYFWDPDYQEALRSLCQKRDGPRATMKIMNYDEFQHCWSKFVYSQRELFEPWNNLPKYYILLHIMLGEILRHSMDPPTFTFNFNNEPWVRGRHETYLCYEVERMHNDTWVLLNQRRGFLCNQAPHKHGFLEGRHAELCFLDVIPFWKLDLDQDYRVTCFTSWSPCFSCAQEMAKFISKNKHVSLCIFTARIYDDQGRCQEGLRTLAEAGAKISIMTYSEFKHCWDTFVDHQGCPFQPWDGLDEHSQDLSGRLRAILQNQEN
rCAG binder conf = r(CAG) RNA repeat binding, confirmation. TO-PRO-1 dye displacement fluorescence. 4,300 compounds, 70% hits. AID 652065. shares compounds with rCAG RNA binder. inhibition, % at 3 µM;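 active = inhibition above a per-plate cutoff, the mean inhibition of sample wells plus 3 SD, cut at about 35% in these data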;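 note: loss of TO-PRO-1 fluorescence as compound displaces dye from 1x1 AA loop RNA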
dCAG dye counter = disrupts DNA CAG TO-PRO-1 complex, flagging rCAG hits | shares compounds with rCAG RNA binder | d(CAG) DNA oligo TO-PRO-1 dye displacement, fluorescence | inhibition, % at 3 µM | 4,300 compounds, 94% hits | AID 652068;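 active = inhibition above its plate's cutoff, the mean test-well inhibition plus 3 SD, cut at about 4.8% in these data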;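 note: hits displace the dye from DNA and so lower well fluorescence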
Numbers stand for hits; – = inactive; ? = inconclusive; · = no result shown; ! = not active in a repeat.

SMILES | PHOSPHO1 inh | APOBEC3A inh | aDG glyco act | rCAG RNA binder | ALR H2O2 inh | APOBEC3G inh | rCAG binder conf | dCAG dye counter
COC(=O)[C@]12C[C@H](CC(=O)NCc3ccccc3)C(=O)N(Cc3cccc4ccccc34)C1=C[C@H](C1CCCC1)O[C@@H]2C | · | · | · | – | · | · | · | ·
Cc1nccc(-c2cccc(N/N=C(\C#N)C(=O)c3ccccc3)c2)n1 | – | – | – | 50.8 | – | – | 34.9 | 9.3
Cc1oc2c(cc(NS(=O)(=O)c3cccs3)c3ccccc32)c1C(=O)OC(C)C | – | – | – | 37 | – | – | – | 9.5
O=C(NC(Cc1ccccc1)C(=O)O)/C(=C\c1ccc([N+](=O)[O-])cc1)NC(=O)c1ccco1 (configuration not stated) | – | – | – | – | – | – | · | ·
COC(=O)c1sccc1NC(=O)c1c(C)noc1C | – | – | – | – | – | – | · | ·
COC(=O)c1sccc1NC(=O)CSc1ccccc1NS(=O)(=O)c1ccc(Br)cc1 | – | – | – | 46 | · | – | 50 | 15
Cc1ccc(-c2ccc(/C=N/NC(=S)Nc3ccccc3)o2)cc1[N+](=O)[O-] | – | – | – | 42.5 | – | – | – | 15.9
O=C(O)CC/C(=C\c1ccc(Cl)c([N+](=O)[O-])c1)c1nc2ccccc2s1 | – | – | – | 39 | · | – | 41 | 10
Cc1ccc(Nc2nc(-c3ccccc3)cs2)nc1 | – | – | – | 47 | – | – | – | –
Nc1[nH]c(C(=O)c2ccccc2)c(-c2ccccc2C(F)(F)F)c1C(=O)c1c[nH]c2ccccc12 | · | · | · | – | · | · | · | ·
CC(C(=O)O)N1C(=O)/C(=C/C=C/c2ccco2)SC1=S (configuration not stated) | – | – | – | 83 | 97 | – | 79 | 41
O=[N+]([O-])c1cccc(-c2ccc(/C=N/NC(=S)Nc3cccc(F)c3)o2)c1 | – | – | – | 39.1 | – | – | – | 13.2
O=C(O)CC/C(=C\c1ccc2c(c1)OCO2)c1nc2ccccc2s1 | – | – | – | – | · | – | · | ·
CCOc1cccc(NC(=O)/C(C#N)=C\c2cn(CC(=O)O)c3ccccc23)c1 | – | – | – | 56.5 | · | – | 55.9 | 17.9
O=C(CSc1nc2ccccc2s1)Nc1ccc(N2CCOCC2)c(Cl)c1 | – | – | – | – | – | – | · | ·
C#CCNC(=O)C[C@H]1C[C@@]2(C(=O)OC)C(=C[C@H](COCc3ccccc3)O[C@@H]2C)N(CCCCCCCC)C1=O | · | · | · | – | · | · | · | ·
Cc1ccc(-c2nc3c4ccccc4ccn3c2Cc2cccc(F)c2)cc1 | · | · | · | – | · | · | · | ·
O=C(CN(Cc1ccccc1)S(=O)(=O)c1ccc(Br)cc1)N/N=C/c1ccccc1C(=O)O | – | – | – | 51 | – | – | 57 | 15
O=C(O)c1cccc(N/N=C/c2cc(Br)cc(Br)c2O)c1 | – | – | – | 94.7 | 98.4 | – | 82.6 | 47.8
CCN1CCN(Cc2ccc(NC(=O)c3cc(NC(=O)C4=NN(c5ccccc5)C(=O)C4)cc(OC)c3)cc2C(F)(F)F)CC1 | – | – | – | 37.8! | – | – | – | 19.6
O=C(c1ccco1)N1N=C(c2cccs2)CC1c1cc([N+](=O)[O-])ccc1O (configuration not stated) | 61.0 | – | – | 53.8 | – | – | 35.1 | 13.0
Cc1c(N)cccc1[N+](=O)[O-] | · | – | – | – | – | – | · | ·
O=C(CN(c1ccc(Br)cc1)S(=O)(=O)c1ccc(Cl)c([N+](=O)[O-])c1)NCC1CCCO1 (configuration not stated) | · | · | – | – | · | · | · | ·
O=C(N/N=C/c1ccco1)c1cc(-c2ccccc2)nc2ccccc12 | – | – | – | – | – | – | · | ·
CCc1cccc(NC(=O)CSc2nnc(Cc3ccc(OC)cc3)c(=O)[nH]2)c1 | · | – | – | 45.8 | – | – | 42.1 | 9.3
SMILES | PHOSPHO1 inh | APOBEC3A inh | aDG glyco act | rCAG RNA binder | ALR H2O2 inh | APOBEC3G inh | rCAG binder conf | dCAG dye counter
CCC1(c2ccc(F)cc2)NC(=O)N(CC(=O)N2CCN(C(=O)c3cccs3)CC2)C1=O (configuration not stated) | · | – | – | – | · | – | · | ·
CCOC(=O)c1sc2nc(-c3ccco3)c3c(c2c1N)CC(C)(C)OC3 | – | – | – | 51 | – | – | 35 | 14
Cc1ccc(C(=O)N/C(=C/c2ccc(Cl)cc2)C(=O)NCC2CCCO2)cc1 (configuration not stated) | – | – | – | – | – | – | · | ·
COCCN(CCOC)Cc1cc(=O)oc2cc(C)c(C)cc12 | · | · | – | – | · | · | · | ·
O=C(CN1CCN(Cc2ccc3c(c2)OCO3)CC1)Nc1ccc2[nH]c(=O)[nH]c2c1 | · | – | – | – | – | – | · | ·
CCOC(=O)C1=C(C)N=c2sc(=Cc3ccc(OCC(=O)O)cc3)c(=O)n2C1c1ccc(SC)cc1 (configuration not stated) | · | · | – | 82.3 | · | · | 71.1 | 36.8
Cc1ccc(S(=O)(=O)Nc2ccccc2-c2ccccc2NS(=O)(=O)c2ccc(C)cc2)cc1 | – | – | – | 74 | – | – | 89 | 59
COc1cc(NS(=O)(=O)c2ccc(Nc3nc(-c4cccc([N+](=O)[O-])c4)cs3)cc2)nc(OC)n1 | – | – | – | 95 | – | – | 90 | 64
COc1cc(OC)nc(NC(=O)CSc2nc3ccccc3o2)n1 | – | – | – | – | – | – | · | ·
CCN(CC)c1ccc(NC(=O)Nc2ccccc2)cc1 | · | – | – | – | ? | – | · | ·
Cc1ccc(CNC(=O)[C@@H](Cc2ccccc2)NC(=O)[C@H]2O[C@@H](n3ccc(N)nc3=O)[C@H](O)[C@@H]2O)o1 | · | · | · | – | · | · | · | ·
COC(=O)[C@]12C[C@H](CC(=O)N3CCSCC3)C(=O)N(CCc3ccc(OC)c(OC)c3)C1=C[C@H](C(C)C)O[C@@H]2C1CC1 | · | · | · | – | · | · | · | ·
CCOC(=O)c1c(N)sc2c1CCC(C)C2 (configuration not stated) | – | – | – | – | – | – | · | ·
O=C(CSc1nnc(-c2ccc(Cl)cc2)n1-c1ccccc1)NN=Cc1c[nH]c2ccccc12 | · | · | · | – | · | · | · | ·
COC(=O)[C@]12C[C@H](CC(=O)NCc3ccc(C)o3)C(=O)N(CCc3ccc(OC)c(OC)c3)C1=C[C@H](COCc1ccccc1)O[C@@H]2C | · | · | · | – | · | · | · | ·
CC(C)S(=O)(=O)C1=NSC2=NC(=O)/C(=C\c3ccc(-c4ccccc4)o3)C(=N)N21 | – | · | – | 38.0 | – | · | 87.0 | 65.8
CCN1C(=O)/C(=C\c2ccc(-c3ccc([N+](=O)[O-])cc3OC)o2)SC1=Nc1cccc(C(=O)O)c1 | – | · | – | 62.5 | · | · | 84.2 | 49.5
COc1cc(C2c3c([nH]c(=O)[nH]c3=O)Nc3ccc4ccccc4c32)cc(OC)c1OC (configuration not stated) | – | – | – | 42 | – | – | – | 10
Cn1cc(C2(c3c[nH]c4ccccc34)CCN(C(=O)OC(C)(C)C)CC2)c2ccccc21 | · | · | · | – | · | · | · | ·
Cc1ccc2sc(NNC(=O)C3=COCCO3)nc2c1C | – | – | – | 51.0 | 98.9 | – | – | 5.8
Cc1ccc(C(=O)Nn2cnc3scc(-c4cccs4)c3c2=O)c(O)c1 | – | – | – | 40.1 | – | – | – | 8.7
